Test results published in PubChem BioAssay (NCI).
The panel holds about 79,000 compounds, 15% with a hit somewhere; the sample as a whole holds those more often. Values without a mark were called inactive. Activity calls are given as the source filed them. No stated cut-off is given here; in the data, active means growth inhibition above about 70%; inactive means the rest.

Experiment: NCI Yeast Anticancer Drug Screen. Data for the mec2-1 strain (AID 157)
Conditions: S. cerevisiae mec2-1 strain, stronger effect = higher value
Method: Growth inhibition of yeast strains with defined genetic alterations is measured as a screen for potential anti-cancer activity. Selected strains with alterations in DNA damage repair or cell cycle control were exposed to compounds and growth inhibition was measured relative to vehicle treated controls. The strain used in this assay is mec2-1

[1] = at 5.0 µM (retest, dose inferred, filed as 0.5)
[2] = at 50.0 µM (retest, dose inferred, filed as 5.0)

Structure (SMILES) | growth inhibition [1] | growth inhibition [2] | growth inhibition (at 50.0 µM)
Cc1ccc(C(OS(=O)(=O)c2ccc(C)cc2)C(F)(F)F)cc1 (configuration not stated) | -11% | -1% | 52.5%
CCc1ccc(/C(C)=N/NC(N)=S)cc1 | -4% | 95% (active) | 19.9%
O=C1C2C3C=CC(C2C(=O)N1CN1CCOCC1)C1C2C(=O)N(CN4CCOCC4)C(=O)C2C31 (configuration not stated) | 11% | 3% | 10.2%
COc1ccc(-c2cc(-c3ccc(OC)cc3OC)[n+](C)c(-c3ccc(OC)cc3OC)c2)cc1 | 98% (active) | 99% (active) | 93% (active)
Oc1ccc(O)c2c1N=NC21c2ccccc2Oc2ccccc21 | 7% | 89% (active) | 54%
COC(=O)c1ccc(OCCC(=O)CCl)cc1 | 1% | 52% | 99.8% (active)
CC(=O)C1=C(C)O/C(=C/c2ccc(Cl)cc2)C1=O | 28% | 99% (active) | 32%
CCCCC(=O)OC1=C(Br)C(=O)c2ccccc2C1=O | 24% | 100% (active) | 63%
C=C1CC(COc2ccc3c(C)cc(=O)oc3c2)(c2ccccc2)OC1=O (configuration not stated) | -6% | 17% | 27%
CCCCCCCSCc1nc2ccccc2c(C)[n+]1[O-] | 3% | 98% (active) | 95.8% (active)
CNC(=S)N/N=C(\C=N\NC(=S)NC)c1ccccc1 | -14% | 35% | 37%
CN1c2ccccc2C(c2ccccc2)c2ccc(Nc3ccccc3)cc21 (configuration not stated) | 100% (active) | 100% (active) | 99.6% (active)
COc1ccccc1C1c2cc3c(cc2OC(N2CCOCC2)C1C)OCO3 (configuration not stated) | 9% | 9% | 14.2%
CCOC(=O)/C(=C\c1cccc(OC)c1)C(C)=O | -5% | 96% (active) | 91.7% (active)
